The panel holds about 83,000 compounds, 20% with a hit somewhere; the sample as a whole holds those more often.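 Method: cells in 96-well plates; compound added at one concentration; 48 h incubation; percent growth measured; values under 10 scored active.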 A number with no mark means an inactive call. The source made the active and inactive calls.

Among the test systems are NCI-H23 lung; NCI-H226 lung; NCI-H322M lung; HOP-62 NSCLC; NCI-H460 lung; HOP-92 NSCLC; NCI-H522 lung; A549/ATCC NSCLC; 786-0 renal; COLO 205 colon; DU-145 prostate; K-562 leukemia; MALME-3M melanoma; MDA-MB-231 breast; RXF 393 renal; SF-268 CNS; SF-295 CNS; SF-539 CNS; UACC-257 melanoma; M14 melanoma.
Common to all, as to assay: NCI-60 one-dose screen, 48 h (100 = growth as untreated, 0 = no growth, -100 = all killed)
What all share (settings): 10 µM unless noted

With `c1csc(-c2cn3nc(-c4c[nH]c5ccccc45)sc3n2)c1`, the growth in the assay on NCI-H23 lung is 36.9%; in the assay with NCI-H226 lung it was 72.4%; in the assay on NCI-H322M lung, 25%; in the assay on HOP-62 NSCLC it was 27%; with NCI-H460 lung, 11.2%; in the assay on HOP-92 NSCLC, 38.3%. The growth in the assay with NCI-H522 lung was -6.13% (active); with A549/ATCC NSCLC, 35%; in the assay on 786-0 renal, 42.2%; in the assay with COLO 205 colon, 5.46% (active); with DU-145 prostate, 13.4%; in the assay on K-562 leukemia, 15.6%. The growth in the assay on MALME-3M melanoma was 23.7%; in the assay with MDA-MB-231 breast, 22.9%; in the assay with RXF 393 renal, 34.4%; in the assay on SF-268 CNS, 46.1%; with SF-295 CNS, 14.4%; in the assay on SF-539 CNS, -12.8% (active). The growth in the assay with UACC-257 melanoma is 60.1%; in the assay on M14 melanoma, 8.8% (active).

Turning to `Cn1cc(-c2nonc2-c2c[nH]c3ccccc23)c2cc(Br)ccc21`, the growth in the assay with NCI-H23 lung is 52.9%; in the assay with NCI-H226 lung, 75.5%; with NCI-H322M lung, 53.2%; with HOP-62 NSCLC, 25.2%; in the assay on NCI-H460 lung, 14.9%; in the assay with HOP-92 NSCLC, 63.4%. Moreover, the growth in the assay with NCI-H522 lung is 7.04% (active); in the assay with A549/ATCC NSCLC, 27.9%; with 786-0 renal, 50.6%; with COLO 205 colon, 15%; in the assay with DU-145 prostate it was 58.1%; in the assay on K-562 leukemia, 11.1%. Moreover, the growth in the assay on MALME-3M melanoma is 40.8%; in the assay with MDA-MB-231 breast, 37%; with RXF 393 renal it was 70.9%; with SF-268 CNS, 43.3%; with SF-295 CNS it was 24.5%; in the assay on SF-539 CNS, 40.1%. The growth was 71.5% in the assay on UACC-257 melanoma and 18.5% in the assay on M14 melanoma.

Take `COc1ccc(/C=C2\c3cc(OC)c(OC)c(OC)c3CC[C@@H]2O)cc1F`: the growth with NCI-H23 lung is 37.3%; in the assay on NCI-H226 lung, 58.1%; in the assay with NCI-H322M lung, 66.3%; with HOP-62 NSCLC it was 32.6%; in the assay with NCI-H460 lung, 13.8%; with HOP-92 NSCLC, 38.2%. The growth was -32.5% (active) with NCI-H522 lung; 16.7% with A549/ATCC NSCLC; 34.7% with 786-0 renal; 2.26% (active) in the assay with COLO 205 colon; 19.5% in the assay on DU-145 prostate; 13.4% with K-562 leukemia. In addition, the growth with MALME-3M melanoma was 70.2%; with MDA-MB-231 breast it was 28.8%; with RXF 393 renal, 8.31% (active); in the assay with SF-268 CNS, 53.9%; with SF-295 CNS, 17%; with SF-539 CNS it was 1.44% (active). Further, the growth was 39% in the assay with UACC-257 melanoma and 5.42% (active) in the assay on M14 melanoma.

As for `CCCOC(=O)Nc1nc2ccc(SCC)cc2s1`, the growth in the assay with NCI-H23 lung is 91.9%; with NCI-H226 lung it was 92.9%; in the assay with NCI-H322M lung, 99.3%; with HOP-62 NSCLC, 81.4%; in the assay with NCI-H460 lung, 79.6%; with HOP-92 NSCLC, 96.1%. In addition, the growth with NCI-H522 lung was 65.6%; in the assay on A549/ATCC NSCLC it was 80.5%; with 786-0 renal, 93.9%; with COLO 205 colon it was 72.2%; with DU-145 prostate, 94.6%; with K-562 leukemia, 26.2%. In addition, the growth was 77.9% in the assay with MALME-3M melanoma; 82.9% with MDA-MB-231 breast; 95.8% in the assay on RXF 393 renal; 92.8% with SF-268 CNS; 80.8% in the assay on SF-295 CNS; 80.9% with SF-539 CNS. In addition, the figures for the growth in the assay on UACC-257 melanoma and in the assay on M14 melanoma were 96.4% and 46.5%, respectively.

Turning to `CCOc1ncc([N+](=O)[O-])c(OCC)n1`, the growth was 106% in the assay on NCI-H23 lung; 107% in the assay with NCI-H226 lung; 123% in the assay on NCI-H322M lung; 104% in the assay with HOP-62 NSCLC; 113% with NCI-H460 lung; 82.2% in the assay with HOP-92 NSCLC. The growth was 99.9% with NCI-H522 lung; 98.9% with A549/ATCC NSCLC; 108% in the assay with 786-0 renal; 112% in the assay with COLO 205 colon; 123% in the assay on DU-145 prostate; 103% in the assay on K-562 leukemia. The growth was 129% in the assay with MALME-3M melanoma; 97.1% with MDA-MB-231 breast; 122% in the assay on RXF 393 renal; 118% in the assay on SF-268 CNS; 116% with SF-295 CNS; 102% in the assay on SF-539 CNS. Also, the growth was 102% in the assay on UACC-257 melanoma and 112% in the assay on M14 melanoma.

For `CCN(CC)CCOc1ccc(C(=O)/C=C\c2ccc(Cl)cc2Cl)cc1`, the growth in the assay with NCI-H23 lung was 58.3%; in the assay with NCI-H226 lung, 53.5%; in the assay on NCI-H322M lung, 63.9%; with HOP-62 NSCLC, 57.2%; with NCI-H460 lung, 61.3%; in the assay on HOP-92 NSCLC it was 24.5%. Further, the growth is 44% in the assay on NCI-H522 lung; 21.7% with A549/ATCC NSCLC; 35.9% in the assay with 786-0 renal; -53.5% (active) in the assay on COLO 205 colon; 51.7% in the assay with DU-145 prostate; 3.71% (active) with K-562 leukemia. Moreover, the growth is 42.4% in the assay on MALME-3M melanoma; 32.6% with MDA-MB-231 breast; 34% in the assay with RXF 393 renal; 55.2% with SF-268 CNS; 63.2% in the assay on SF-295 CNS; 30% in the assay with SF-539 CNS. Also, the growth in the assay on UACC-257 melanoma was 3.72% (active); in the assay on M14 melanoma, -37.4% (active).

As to `Nc1ccc(-c2ccncc2)cc1NC(=O)N1CCCC1`, the growth in the assay with NCI-H23 lung was 102%; in the assay on NCI-H226 lung, 98.1%; in the assay on NCI-H322M lung, 92%; in the assay on HOP-62 NSCLC it was 86.5%; in the assay with NCI-H460 lung, 100%; with HOP-92 NSCLC, 104%. The growth is 57.4% in the assay on NCI-H522 lung; 87.7% in the assay on A549/ATCC NSCLC; 96.8% with 786-0 renal; 105% in the assay on COLO 205 colon; 105% in the assay on DU-145 prostate; 102% in the assay with K-562 leukemia. Moreover, the growth was 69.9% in the assay on MALME-3M melanoma; 120% in the assay with MDA-MB-231 breast; 100% with RXF 393 renal; 93.3% in the assay with SF-268 CNS; 103% in the assay with SF-295 CNS; 90.1% with SF-539 CNS. The growth with UACC-257 melanoma is 59.7%; with M14 melanoma it was 94.2%.

In the case of `CCN(CC)CCCC(Cc1ccccc1)Nc1c2ccc(Cl)cc2nc2ccc(OC)cc12` (stereo not given), the growth is 67.1% in the assay with NCI-H23 lung; 84.4% in the assay on NCI-H226 lung; 9.3% (active) in the assay with NCI-H322M lung; 67.3% with HOP-62 NSCLC; 28.6% in the assay with NCI-H460 lung; -4.73% (active) with HOP-92 NSCLC. For the same compound, the growth is 1.88% (active) with NCI-H522 lung; 39.3% with A549/ATCC NSCLC; -22.6% (active) with 786-0 renal; -42.3% (active) in the assay with COLO 205 colon; 62.3% with DU-145 prostate; -39.2% (active) in the assay with K-562 leukemia. Also, the growth was -78.3% (active) in the assay on MALME-3M melanoma; -31.3% (active) in the assay on MDA-MB-231 breast; -51.7% (active) in the assay with RXF 393 renal; 51.9% in the assay with SF-268 CNS; -37.9% (active) in the assay on SF-295 CNS; -87.5% (active) in the assay on SF-539 CNS. Further, the growth was -40.8% (active) in the assay with UACC-257 melanoma and -76.9% (active) with M14 melanoma.

These data come from PubChem BioAssay (NCI).
